MmCpn inh: inhibitors of Methanococcus maripaludis chaperonin TRiC (MmCpn) | 330,000 compounds, 0.031% hits | AID 504842 | purified Mm-Cpn ATPase, ADP Transcreener TR-FRET | Potency, µM (doses to about 76.9 µM), for the others: top-dose activity, negative = inhibition, hits mostly inhibitors; active = well fitted inhibition curve with a large enough effect; inconclusive = small, poorly fitted or top-dose-only effect; note: potency is the fitted concentration of half-maximal effect; % is set by controls: 0 for no effect and ±100 for the full control effect; nearly all actives have a fitted effect of over 80% in size
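Compound-treated chaperonin, 25 nM final, turns over 10 uM ATP at 37°C for 30 min following a 10 min preincubation; ADP generated competes with ADP-d2 for Eu-cryptate antibody, lowering FRET.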
KCNH2 3.1 inh: blocks the human KCNH2 3.1 channel isoform; U2OS KCNH2 3.1, thallium flux FluxOr; active compounds read low; activity change, % (tested at about 1.8 µM); 340,000 compounds, 0.95% hits;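 active = maximum activity change below -70%; inconclusive = maximum activity change from -70% to -50%; inactive = maximum activity change above -50%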;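 note: thallium influx rate constant from kinetic fluorescence after stimulation buffer; % is set by controls: 0 for no effect and ±100 for the full control effect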
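U2OS cells transduced with KCNH2 3.1 mutant virus (1.77 x 10^8 /mL, 4 h), plated overnight at 37 C, loaded 45 min with FluxOr dye plus Red40 quencher. Thallium flux rate constant from kinetic reads after stimulation buffer, normalised to controls.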
Rango release inh: inhibitors of RanGTP-induced Rango-importin beta complex dissociation | O95149+P62826 | Biochemical FRET Rango-importin beta, RanGTP-induced dissociation | Potency, µM (titrated, usually from 46.1 µM), without a hit: at the top dose activity change, negative = inhibition | 340,000 compounds, 0.071% hits; note: potency is the fitted concentration of half-maximal effect; % of control where 0% means no effect; nearly all actives have a fitted effect of over 45% in size
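Rango FRET biosensor (snurportin-1 IBB flanked by N-terminal EYFP and C-terminal CFP10) at 0.1 uM, with 0.25 uM importin beta in PBS, 1mM DTT, 0.02% Tween-20, 0.1% BSA. 0.6 uM Ran, 2mM GTP and 0.2 uM RCC1 were then added for 45 min at room temperature. Inhibition read as loss of FRET rise.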
KCNH2 WT inh: inhibitors of human wildtype KCNH2 potassium channel; activity change, % at 1.84 µM; 340,000 compounds, 0.37% hits; U2OS, BacMam KCNH2, thallium flux FluxOr; active compounds read low; Q12809;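 active = maximum activity change below -70%; inconclusive = maximum activity change between -70% and -50%; inactive = maximum activity change above -50%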; note: % is set by controls: 0 for no effect and ±100 for the full control effect
Target sequence (Q12809 whole entry, looked up): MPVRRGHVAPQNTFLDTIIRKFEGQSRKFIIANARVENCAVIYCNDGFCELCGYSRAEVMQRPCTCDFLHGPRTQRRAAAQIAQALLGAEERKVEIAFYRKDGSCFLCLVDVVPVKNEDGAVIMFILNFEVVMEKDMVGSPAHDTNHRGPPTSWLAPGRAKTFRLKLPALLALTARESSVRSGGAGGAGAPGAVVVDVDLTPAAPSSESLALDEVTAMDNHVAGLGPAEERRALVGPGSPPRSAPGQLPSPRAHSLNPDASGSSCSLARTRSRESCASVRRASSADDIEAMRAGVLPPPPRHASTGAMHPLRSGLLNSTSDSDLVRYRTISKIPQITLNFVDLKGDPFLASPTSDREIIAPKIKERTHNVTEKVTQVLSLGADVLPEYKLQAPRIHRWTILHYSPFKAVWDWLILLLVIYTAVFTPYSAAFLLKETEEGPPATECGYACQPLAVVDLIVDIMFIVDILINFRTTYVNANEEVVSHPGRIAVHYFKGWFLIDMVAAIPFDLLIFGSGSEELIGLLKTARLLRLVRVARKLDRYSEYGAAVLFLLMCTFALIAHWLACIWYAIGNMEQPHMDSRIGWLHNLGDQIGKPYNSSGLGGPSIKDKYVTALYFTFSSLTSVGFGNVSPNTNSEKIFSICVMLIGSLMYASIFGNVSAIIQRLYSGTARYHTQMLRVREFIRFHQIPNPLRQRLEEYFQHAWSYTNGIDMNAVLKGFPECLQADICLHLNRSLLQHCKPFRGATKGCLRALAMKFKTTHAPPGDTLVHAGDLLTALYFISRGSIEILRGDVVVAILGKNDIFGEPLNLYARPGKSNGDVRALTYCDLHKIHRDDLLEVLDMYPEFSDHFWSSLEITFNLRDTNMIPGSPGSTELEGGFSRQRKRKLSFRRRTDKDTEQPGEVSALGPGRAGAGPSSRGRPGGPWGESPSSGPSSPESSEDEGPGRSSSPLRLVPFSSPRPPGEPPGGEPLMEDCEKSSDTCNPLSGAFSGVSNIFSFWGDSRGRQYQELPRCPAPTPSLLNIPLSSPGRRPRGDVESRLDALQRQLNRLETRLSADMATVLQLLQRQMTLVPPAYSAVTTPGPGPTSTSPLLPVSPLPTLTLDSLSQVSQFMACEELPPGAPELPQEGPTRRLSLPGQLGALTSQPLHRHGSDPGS
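U2OS cells were transduced with wild-type KCNH2 virus (2.03 x 10^8 / mL) for 4 h at room temperature, then cultured overnight at 37 C. Thallium flux was read with FluxOr dye. Rate constants were normalized to DMSO controls.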
CCT modulator: changes cytosolic chaperonin activity; activity change, % (concentration not given with the values), hits read low; 360,000 compounds, 0.3% hits; purified chaperonin ATPase assay, HTRF ADP detection, 30 min; in the data active = activity change below about -30%; note: % is set by controls: 0 for no effect and ±100 for the full control effect
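Nucleotide hydrolysis assay: TRiC at 20–40 nM final (set by batch activity) with 10 uM ATP, 30 min at 37 °C, in presence of 76 uM compound. Detection by competitive ADP HTRF, 30 min ambient.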
Rango-impB inh: Rango-importin beta binding inhibition; Q14974; Rango CFP/YFP FRET sensor + importin beta, 45 min; Potency, µM (series often up to 92.2 µM), for inactives: at the top dose inhibition of complex formation; 340,000 compounds, 0.031% hits; AID 540263;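 note: potency is the fitted concentration of half-maximal effect; 0% = DMSO wells and 100% = buffer wells lacking importin beta; nearly all actives have a fitted effect of over 15% in size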
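FRET biosensor Rango (snurportin 1 IBB between N-terminal EYFP and C-terminal Cerulean), 50 nM in PBS/1 mM DTT/0.02% Tween-20/0.1% BSA, preincubated 5 min RT with compound; 0.125 microM importin beta added, 45 min RT, CFP/YFP FRET ratio read.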
* hit, by the source's call; ? = inconclusive; / = not tested or not shown; [ ] = remark or other dose. The list is not random: actives were taken first. Their share in the collection is about 1.4%. Unless noted, calls come from the whole dose curve.

SMILES	MmCpn inh	KCNH2 3.1 inh	Rango release inh	KCNH2 WT inh	CCT modulator	Rango-impB inh
O=C(O)CCCN=CC1=C(O)C(C(=O)c2ccccc2)CCC1=O (centres undefined)	1%	5	1%	-5	0	0%
CN(C)c1ccc(NC(=O)COC(=O)c2cc(Cl)ccc2[N+](=O)[O-])cc1	2%	25	-5%	7	-90*	-3%
O=C(N[C@H](C(=O)O)c1ccccc1)C1CCC(Cn2cnc3ccccc3c2=O)CC1 (some centres undefined)	3%	-22	-19%	-34	1	0%
CC(C)n1nc(C(=O)Nc2ccc(-n3cnnn3)cc2)c2ccccc2c1=O	3%	-5	-1%	-1	-31*	-1%
O=C(Cc1c[nH]c2ccccc12)NCc1ccc2c(c1)OCO2	-3%	3	10%	-8	-38*	-1%
COc1ccc(-c2cc(C(=O)Nc3ccc(S(=O)(=O)Nc4onc(C)c4C)cc3)c3ccccc3n2)cc1OC	-2%	-81*	19%	42	-2	-4%
CCc1ccc(OCC(O)CN2CCN(c3ccccn3)CC2)cc1 (centres undefined)	-4%	-34	14%	31	1	-2%
Cc1cn([C@H]2C[C@H](O)[C@@H](/C=C/C(=O)NCCC(c3ccccc3)c3ccccc3)O2)c(=O)[nH]c1=O	/	/	/	/	1	/
CCCNC(=O)C(Cc1ccc(Cl)cc1)NC(=O)c1ccc(-c2ccccc2)cc1 (centres undefined)	4%	-1	-7%	1	-1	0%
CNc1ccccc1C(=O)OCC(=O)c1ccccc1	1%	-8	-4%	4	-3	0%
CCOC(=O)c1cnc2c(CC)cccc2c1NCCCN1CCOCC1	-2%	-74*	?	-5	1	?
COc1ccc(F)cc1CN1CCN(CC(=O)Nc2ccccc2C(=O)NC2CC2)CC1	0%	-106*	-18%	-107*	-1	4%
CC(C)C[C@H](NC(=O)c1nc[nH]c1C(=O)NCC(=O)OCc1ccccc1)C(=O)OCc1ccccc1	-3%	-3	8%	-121*	-2	7%
CCN(CCCNC(=O)Cn1ncc2c(=O)oc3ccccc3c21)c1cccc(C)c1	?	-180*	1%	-165*	0	-1%
Brc1ccc(CN2CCN(Cc3c[nH]c4ccccc34)CC2)cc1	0%	-12	2%	29	0	-1%
CN(C)c1ccc(/C=C2\SC(=S)N(Nc3ncc(C(F)(F)F)cc3Cl)C2=O)cc1	-2%	-73*	?	-133*	-4	?
COC(=O)c1cc2c(s1)c1cnn(Cc3ccccc3F)c(=O)c1n2C	2%	/	/	/	/	/
COc1cc(/C=C/C(=O)O)cc(S(=O)(=O)NC2CCCC2)c1OC	1%	4	?	12	-1	2%
C#CCCOC(=O)N1C2=NC(C(=O)OC)=C(C(=O)OC)[C@@H]3N(Cc4ccccc4)c4ccccc4[C@]23C[C@H]1C(=O)OC	0%	-136*	2%	-3	-2	2%
COc1ccc(C(=O)NC2CCN(C(=O)Nc3ccccc3Cl)CC2)cc1	0%	-12	-6%	-5	-1	6%
Cc1ccc(NC(=O)C(C)OC(=O)/C=C/c2ccccc2)cc1 (centres undefined)	1%	0	-6%	-22	0	-2%
CC(C)(C)[C@H](NC(=O)c1ccc(N)c(Cl)c1)C(=O)N1CCC[C@H]1C(=O)N[C@H](C#N)Cc1nn[nH]n1	1%	/	/	/	/	/
OCc1ccccc1OCCCN1CCC(Cc2ccccc2)CC1	1%	-90*	10%	-3	-4	-1%
CCN(CC)CCCNC(=O)c1[nH]c2ccccc2c1Sc1ccc(Cl)cc1	-9%	-111*	-11%	-127*	-2	-4%
O=C(CCN1C(=O)c2ccccc2S1(=O)=O)Nc1ccc(Cl)cc1	2%	-84*	-4%	5	-5	0%
SMILES	MmCpn inh	KCNH2 3.1 inh	Rango release inh	KCNH2 WT inh	CCT modulator	Rango-impB inh
Cc1c(C(=O)N2CC(C)OC(C)C2)[nH]c2ccc(Br)cc12 (centres undefined)	-7%	26	0%	5	1	-1%
O=C(NCc1nc2ccccc2[nH]1)C1=C[C@@H](c2ccccc2)C[C@@H](OCCCCO)O1	/	-17	1%	36	1	-1%
O=C(Nc1ccc(F)cc1)C(c1ccccc1)N1CCN(S(=O)(=O)c2ccc3ccccc3c2)CC1 (centres undefined)	-6%	-28	-3%	4	-2	-4%
O=C1C2=C(C(=O)c3ccccc31)C1O[C@](CCCCN3C(=O)c4ccccc4C3=O)(Cc3ccccc31)O2	-2%[15.4 µM]	/	/	/	/	/
O=C(CNC(=O)c1ccncc1)N/N=C/c1ccc(Br)cc1	1%	-109*	0%	11	0	0%
CC1(C)Cc2c(cnn2-c2cccc(F)c2)C(NC(=O)c2csnn2)C1 (centres undefined)	-2%	?	?	-74*	-2	1%
O=C(c1ccc(-c2cccc([N+](=O)[O-])c2)o1)N1CCN(c2ccc([N+](=O)[O-])cc2)CC1	1%	-116*	-3%	-111*	1	-2%
O=C1CC(N(CCc2ccccc2)C(=S)Nc2ccccc2)C(=O)N1c1ccc(F)cc1 (centres undefined)	0%	-80*	7%	-2	-1	-4%
CSc1nsc(SC)c1NC(=O)Nc1ccccc1C	-4%	-84*	9%	-4	-7	7%
O=C(Nc1ccc(Oc2ccccc2)cc1)C1CCN(c2c3c(nc4ncnn24)CCC3)CC1	1%	-98*	-16%	-13	-2	8%
COc1ccc(N(CC(=O)Nc2ccc(C)cc2C)S(=O)(=O)c2c(C)n[nH]c2C)cc1	0%	-1	12%	13	2	?
O=C1C(Cc2ccccc2)Nc2ncnc(N3CCN(c4ccccc4)CC3)c2N1Cc1ccc(Br)cc1 (centres undefined)	0%	-10	-11%	-6	-1	0%
Cc1ccc2nc(Nc3ccc(Cl)cc3)c3nncn3c2c1	0%	2	5%	23	-2	-4%
CCN(CCNC(=O)C1CCN(Cc2nc(-c3ccc(Cl)cc3)oc2C)CC1)c1ccccc1	0%	-72*	-4%	-29	-1	-1%
CCCN1CCC(=O)N([C@H](CSc2ccc(Br)cc2)c2ccccc2)CC1	0%	-116*	-18%	-130*	1	2%
NS(=O)(=O)c1ccc(NC(=O)COC(=O)c2cc(Cl)ccc2[N+](=O)[O-])cc1	0%	5	-14%	5	-18	-1%
Cc1cc(Oc2ccc(C(C)(C)C)cc2)nc(N2CCOCC2)n1	-3%	2	32%	5	-1	-2%
COc1ccc(-c2csc(N)n2)cc1F	-2%	-10	-15%	-123*	1	0%
CCOc1ccc(OCC(=O)OCC(=O)NNC(=O)c2ccc([N+](=O)[O-])cc2)cc1	2%	3	15%	0	0	-3%
NC(=O)c1ccsc1NC(=O)C1CCCN1S(=O)(=O)c1ccc(Cl)cc1 (centres undefined)	-3%	-1	-9%	0	-2	-2%

Source: PubChem (National Center for Advancing Translational Sciences (NCATS))
